Measurements published in PubChem BioAssay AID1619 (SRMLSC, 2009).
Screen size: about 220,000 compounds; about 830 (0.38%) were called active.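 How the source made its calls: active means compound inhibiting the enzyme by more than half at any dose during confirmatory dose-response retesting; inconclusive means strong single-dose inhibitors picked by rank but not retested; inactive means the rest.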 The list is a sample of the results. Potency and affinity values are given separately.

Each compound was assayed against Leucine aminopeptidase (Plasmodium falciparum (isolate 3D7)) (UniProt Q8IL11) (assay: P. falciparum M17LAP inhibitors, primary screen, biochemical, fluorogenic H-Leu-NHMec substrate, 1536-well (AID 1619;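 further: plate controls were full reaction with DMSO carrier for no effect and no enzyme background for full effect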)). Conditions: recombinant M17LAP, H-Leu-NHMec fluorogenic kinetic assay; at 30 µM; hits give high values.
Chain of Leucine aminopeptidase (Plasmodium falciparum (isolate 3D7)) (Q8IL11 whole entry, looked up): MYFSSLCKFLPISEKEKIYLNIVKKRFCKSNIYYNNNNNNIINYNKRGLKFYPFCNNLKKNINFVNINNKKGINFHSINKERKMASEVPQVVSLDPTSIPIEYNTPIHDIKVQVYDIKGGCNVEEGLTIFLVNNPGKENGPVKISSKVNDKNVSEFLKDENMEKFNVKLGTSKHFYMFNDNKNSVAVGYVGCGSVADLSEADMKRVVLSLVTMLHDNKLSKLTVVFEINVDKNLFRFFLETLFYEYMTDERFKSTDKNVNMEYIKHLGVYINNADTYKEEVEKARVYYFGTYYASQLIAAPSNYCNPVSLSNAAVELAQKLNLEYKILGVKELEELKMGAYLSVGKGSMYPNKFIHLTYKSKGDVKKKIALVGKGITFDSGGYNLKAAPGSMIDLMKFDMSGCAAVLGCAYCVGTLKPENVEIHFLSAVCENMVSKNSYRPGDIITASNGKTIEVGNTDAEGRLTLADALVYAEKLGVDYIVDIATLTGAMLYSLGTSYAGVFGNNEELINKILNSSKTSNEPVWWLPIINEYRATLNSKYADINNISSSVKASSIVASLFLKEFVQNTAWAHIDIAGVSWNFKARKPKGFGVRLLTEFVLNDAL

inhibition, inactive:
O=C1CN(C(=O)CCN2CCOCC2)C(c2ccccc2)c2cc(Br)ccc2N1 (centres undefined) 8.27%, Cc1cc(C=O)c(C)n1-c1ccc(Cl)c(C(=O)O)c1 14.1%, Cc1cc(/C=C2/C(=O)NN(c3ccccc3)C2=O)c(C)n1-c1ccc(O)cc1 -3.4%, CCCC(C)c1nnc(NC(=O)C(=O)OCC)s1 (centres undefined) 2.47%, O=C(NC(=S)NNS(=O)(=O)c1ccc(Cl)cc1)c1cccnc1 20%, O=C(NC(=S)NNS(=O)(=O)c1ccccc1)c1ccc([N+](=O)[O-])cc1 21.4%, O=C(NNS(=O)(=O)c1ccccc1)c1cccnc1 1.34%, O=C(NNC(=S)NC(=O)c1ccccc1[N+](=O)[O-])c1ccccc1[N+](=O)[O-] 51.9%, CCOC(=O)C1C(=O)C=C(Nc2ccccc2F)CC1c1ccccc1 (centres undefined) 10.8%, CCOC(=O)C(C(=O)OCC)N(C#N)c1nc(OC)nc(N(C)C)n1 3.46%, O=Cc1cccc(Oc2ncccn2)c1 3.35%, CCOC(=O)N1CCC(Nc2c(NCCCN(CC)CC)c(=O)c2=O)CC1 -6.21%, O=C1CCC(=O)N1c1cccc(OS(=O)(=O)c2ccccc2)c1 10.4%, Cc1cc(C(F)(F)F)n2nc(-c3cnn(C)c3C(F)(F)F)c(Br)c2n1 4.73%, O=C(NCc1ccccc1)N[C@@H](Cc1ccccc1)C(=O)O 27.9%, COC(=O)[C@H](Cc1ccccc1)NC(=O)NCc1cccs1 7.7%, NS(=O)(=O)c1ccc(NC(=O)N[C@@H](Cc2ccccc2)C(=O)O)cc1 9.55%, O=C(Cc1ccccc1)N[C@@H](Cc1ccc(O)cc1)C(=O)O 7.55%, COc1ccccc1Nc1nc2ccc(C)cc2cc1C#N 5.31%, COc1ccc(N2CCN(c3nc4ccccc4n3CC(=O)c3ccccc3)CC2)cc1 12.7%, Cc1ccc(S(=O)(=O)/C=C2\NC(=O)CS2)cc1 34.6%, O=C1CS/C(=C/C(=O)c2cccc(Cl)c2)N1 16%, O=C(O)c1ccc(/C=N/NC(=O)c2cc(-c3cccs3)nc3ccccc23)cc1 -43.1%, CC1CCC(N2CCN(c3ncccn3)CC2)CC1 (centres undefined) 1.15%, Cc1ccc(-c2cc(-c3ccccc3C)[nH]n2)c(O)c1 9.91%, Cc1ccc(O)c(-c2cc(-c3ccccc3C)[nH]n2)c1 -1.23%, Cc1ccc(NC(=O)CSC2=C(C#N)C(c3ccco3)C3=C(CC(C)(C)CC3=O)N2)cc1 (centres undefined) 1.21%, C=C(C)C(=O)Oc1ccc(N2C(=O)CCC2=O)cc1 15.3%, O=C(CSc1nc2ccccc2c(=O)n1CCCN1CCOCC1)Nc1cccc(S(=O)(=O)N2CCCCCC2)c1 -0.76%, CCOc1ccccc1NC(=O)N1CCN(S(C)(=O)=O)CC1 -3.49%, CCn1cc(CNC(=O)/C=C/c2cnn(C)c2)c(C)n1 -7.7%, O=c1cc(O)c(-c2ccc(Cl)c(Cl)c2)c(Cl)[nH]1 4.59%, Nc1cc(-c2cccc([N+](=O)[O-])c2)[nH]n1 10.1%, O=[N+]([O-])c1cccc(-c2ccn[nH]2)c1 0.95%, Clc1ccc(-c2n[nH]c3c2CCC3)cc1Cl -3.59%, Cc1ccc([N+](=O)[O-])cc1S(=O)(=O)N1CCCCC1C(=O)O (centres undefined) 11.7%, COc1cccc(CN2CCN(C(=O)CC(C)C)CC2)c1 -2.21%, O=C1CNC(=O)/C(=C/c2ccco2)N1 6.62%, Cc1ccc(-n2c(C)cc(/C=N/Nc3ccc([N+](=O)[O-])cn3)c2C)cc1 -7.78%, Cc1cc(/C=N/Nc2ccc([N+](=O)[O-])cn2)c(C)n1-c1ccccc1 9.51%, Cc1ccnc2nc(C(=O)NCc3cccs3)nn12 -0.8%, NS(=O)(=O)c1ccc(CCNC(=O)C2CCN(S(=O)(=O)c3c(Cl)cccc3Cl)CC2)cc1 1.28%, Cc1cc(C)cc(N(CC(=O)Nc2ccccc2C(=O)N2CCOCC2)S(C)(=O)=O)c1 -5.57%, CC#CCC(CC#CC)c1nc2ccccc2c(=O)n1N -1.78%, Cc1ccc(-c2noc(CCC(=O)NC3CCCc4ccccc43)n2)cc1 (centres undefined) -3.35%, Cc1ccc(Cn2ccc(NC(=O)c3cc(C4CC4)on3)n2)cc1 1.62%, Cc1ccc(Cn2ccc(NC(=O)c3cc(C)on3)n2)cc1 -2.56%, Cc1c(NC(C)c2ccccc2O)c(=O)n(-c2ccccc2)n1C (centres undefined) 3.02%, C/C(=C\C(=O)c1ccc(Br)cc1)Nc1ccc(Cl)cc1 -7.69%, COc1ccc(C(=O)Nc2ccc(S(=O)(=O)Nc3nccnc3OC)cc2)cc1OC 16.3%, CCc1nnc(NS(=O)(=O)c2ccc(N3C(=O)c4ccc(C(=O)O)cc4C3=O)cc2)s1 3.4%, COc1nccnc1NS(=O)(=O)c1ccc(N=Cc2c(C)[nH]n(-c3ccc(Cl)cc3)c2=O)cc1 38.5%, Cc1[nH]n(-c2ccccc2)c(=O)c1C=Nc1ccc(S(=O)(=O)Nc2nccs2)cc1 3.82%, CCc1nnc(NS(=O)(=O)c2ccc(N=Cc3c(C)[nH]n(-c4ccc(Cl)cc4)c3=O)cc2)s1 45.4%, Cc1ccc(-n2[nH]c(C)c(C=Nc3ccc(S(=O)(=O)Nc4nccs4)cc3)c2=O)cc1C -8.94%, Cc1cc(C)nc(NS(=O)(=O)c2ccc(N=Cc3c(C)[nH]n(-c4ccccc4)c3=O)cc2)n1 6.98%, CCc1nnc(NS(=O)(=O)c2ccc(NS(=O)(=O)c3ccc(NC(C)=O)cc3)cc2)s1 35.4%, O=C(CN1CCOCC1)Nc1ccccc1-c1ccccc1 -4.42%, CCOc1ccccc1N1CCN(C(=O)c2c(C)noc2C)CC1 -5.81%, CCC1CCCN1Cn1cnc2c([nH]c3ccc(C)cc32)c1=O (centres undefined) 0.76%, CCCc1nnc(NC(=O)CCC(=O)NCc2ccc(OC)cc2)s1 13.8%, CCCCOc1ccccc1Cn1c(=O)oc2ccc(C)cc21 -14.1%, O=C(CSc1ncccn1)n1c2c(c3ccccc31)CCCC2 0.07%, Cc1nc2ccccc2c2c1C(=O)N(C1CCCCCCC1)C2=O -2.77%, CN1C(=O)CSc2ccc(NC(=O)N3CCN(c4ccccc4)CC3)cc21 -3.56%, CC1CN(C(=O)c2ccc(N3CCCCC3)c([N+](=O)[O-])c2)CC(C)O1 (centres undefined) 8.04%, Cc1noc(NS(=O)(=O)c2ccc(NC(=O)c3cnc4n(c3=O)CCS4)cc2)c1C 36%, CCOc1cc(/C=N/NC(=S)Nc2ccccc2C(F)(F)F)ccc1OCC(=O)N1CCOCC1 0.32%, Cc1cc(-c2nc(-c3ccc(C(C)(C)C)cc3)no2)no1 2.57%, COCCCNC(=O)c1ccc(C2SCC(=O)N2Cc2ccco2)cc1 (centres undefined) 9.82%, COc1cc(SC)ccc1C(=O)NCc1ccc(C)cc1 -9.45%, CCc1nnc(NS(=O)(=O)c2ccc(N3C(=O)c4ccccc4C3=O)cc2)s1 19.2%, CCc1nnc(NS(=O)(=O)c2ccc(N=CC3=C(O)CC(C)(C)CC3=O)cc2)s1 37.1%, COc1cccc(/C=C2/NC(=O)NC2=O)c1OCC(=O)Nc1ccccc1 1.46%, Cc1ccnc2nc(C(=O)OCCOc3ccc(F)cc3)nn12 -4.95%, Cc1ccc(OCC(=O)Nc2cc(C(=O)O)cc(C(=O)O)c2)cc1C -17.5%, Cc1ccc(OCC(=O)Nc2cccc(O)c2)cc1C 17.6%, Cc1cc(C)c(C#N)c(SCCS(=O)(=O)Cc2ccccc2)n1 -2.33%, N#Cc1cc2c(nc1SCC(O)CS(=O)(=O)Cc1ccccc1)CCCC2 (centres undefined) 22.9%, COC(=O)N/N=C/c1cccc(OCCSc2ccc(Cl)cc2)c1 11.2%, C/C(=N\NC(=O)Cc1c[nH]c2ccccc12)c1ccc2ccccc2c1 -0.21%, C/C(=N\NC(=O)Cc1cccn1C)c1ccc2ccccc2c1 32.5%, COc1cc(/C(C)=N/NC(=O)CSc2nc3ccccc3[nH]2)ccc1O 8.45%, COc1cc(/C(C)=N/NC(=O)CSc2nnc(C)s2)ccc1O -1.63%, C/C(=N\NC(=O)COc1ccccc1)c1ccc(O)cc1 16.8%, C/C(=N\NC(=O)Cc1ccc(F)cc1)c1ccc(O)cc1 6.85%, CN(C)c1ccc(NC(=S)N2CCN(c3ncc(C(F)(F)F)cc3Cl)CC2)cc1 -0.82%, COc1ccccc1N1CCN(CC(=O)Nc2ccc(-n3cnnn3)cc2)CC1 -1.4%, O=c1cc(N2CCOCC2)[nH]c(=O)n1C1CCCCC1 8.33%, CC(C)c1nc(-c2c(N)n(C)c(=O)n(C)c2=O)sc1C(=O)C(C)(C)C -3.01%, O=C(c1cc(-c2ccc3c(c2)OCO3)on1)N1CCOCC1 -10.2%, Cc1ccc(NC(=O)Nc2ccc(F)cc2)nc1 3.7%, CCC(=O)N1CCN(c2ccc(NC(=O)c3ccc([N+](=O)[O-])o3)cc2Cl)CC1 3.55%, CCOC(=O)N1CCN(C(=O)Nc2cccc3ccccc23)CC1 23.7%
